Experimental data published in the supplement of paper PMC6992640.
± gives the standard deviation of the averaged measurements.

Tests used:
Assay in all cases: cell viability (% of vehicle); higher = less cytotoxic
Conditions in all cases: 10 µM; 72 h
HCI01 = tested on: HCI01 (cells of a triple-negative basal-like breast cancer xenograft)
HCI03 = tested on: HCI03 (cells of an ER-positive luminal breast cancer xenograft)
HCI09 = tested on: HCI09 (cells of a triple-negative luminal androgen receptor type breast cancer xenograft)
HCI11 = tested on: HCI11 (cells of an ER-positive luminal breast cancer xenograft)
HCI13 = tested on: HCI13 (cells of an ER-positive luminal breast cancer xenograft)
HCI16 = tested on: HCI16 (cells of a triple-negative basal-like breast cancer xenograft)
UCD52 = tested on: UCD52 (cells of a triple-negative basal-like breast cancer xenograft)
WHIM2 = tested on: WHIM2 (cells of a triple-negative basal-like breast cancer xenograft)
WHIM30 = tested on: WHIM30 (cells of a triple-negative basal-like breast cancer xenograft)
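Also: PDX cells carrying CMV promoter-driven luciferase, viability read as total photon flux per second by IVIS imaging following D-luciferin, vehicle control 0.1% DMSO.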

Structure (SMILES) | cell viability (HCI01) | cell viability (HCI03) | cell viability (HCI09) | cell viability (HCI11) | cell viability (HCI13) | cell viability (HCI16) | cell viability (UCD52) | cell viability (WHIM2) | cell viability (WHIM30)
Cc1[nH]c(=O)c(C#N)cc1-c1ccncc1 [Milrinone] | 124 ± 0.28 | 117 | 96.6 ± 32 | 102 | 98 ± 13 | 94 | 90.5 ± 4.6 | 101 ± 10 | 106 ± 18
CCCC(CCC)C(=O)O.CCCC(CCC)C(=O)[O-].[Na+] [Divalproex Sodium] | 112 ± 1.5 | 116 | 96.4 ± 23 | 111 | 114 ± 41 | 94.5 | 86.1 ± 2.9 | 80.1 ± 16 | 90.4 ± 14
COc1ccc(C2Sc3ccccc3N(CCN(C)C)C(=O)C2OC(C)=O)cc1.Cl (stereo not drawn) [Diltiazem HCl] | 81.5 ± 45 | 123 | 85.4 ± 4 | 88.9 | 95.5 ± 7.5 | 108 | 72.3 ± 5.6 | 93 ± 22 | 131 ± 15
Cc1ccc(-c2cc(C(F)(F)F)nn2-c2ccc(S(N)(=O)=O)cc2)cc1 [Celecoxib] | 139 ± 24 | 110 | 94.7 ± 7.4 | 94.4 | 94 ± 2.9 | 112 | 70.1 ± 3.8 | 93.3 ± 12 | 100.5 ± 1
COc1cc(NS(=O)(=O)c2ccc(N)cc2)nc(OC)n1 [Sulfadimethoxine] | 91.8 ± 17 | 155 | 103 ± 14 | 103 | 116 ± 1.2 | 118 | 112 ± 5.2 | 86.1 ± 9.4 | 172 ± 27
CC(=O)Nc1cccc(-n2c(=O)n(C3CC3)c(=O)c3c(Nc4ccc(I)cc4F)n(C)c(=O)c(C)c32)c1 | 103 ± 34 | 94 | 82.1 ± 34 | 98.3 | 110 ± 16 | 120 | 48 ± 14 | 74.2 ± 8.9 | 133 ± 24
Nc1nc(=O)c2ncn(COC(CO)CO)c2[nH]1 [Ganciclovir] | 63.1 ± 33 | 124 | 94.8 ± 2 | 97.9 | 112 ± 17 | 126 | 87.3 ± 5.8 | 93.5 ± 46 | 142.4 ± 1.3
O=C1NC([O-])=NC1(c1ccccc1)c1ccccc1.[Na+] [Phenytoin sodium] | 97.2 ± 10 | 142 | 96.6 ± 14 | 101 | 104 ± 9.4 | 114 | 91.6 ± 8.2 | 105 ± 7.8 | 118 ± 8.7
Cn1c(=O)cc(N2CCCC(N)C2)n(Cc2cc(F)ccc2C#N)c1=O (stereo not drawn) [Trelagliptin] | 111 ± 7 | 116 | 112 ± 6.1 | 111 | 104 ± 1.3 | 95.2 | 96.2 ± 11 | 96.8 ± 4.5 | 121 ± 13
NC(CO)(CO)CO [Trometamol] | 86.3 ± 6.3 | 114 | 94.9 ± 21 | 91.5 | 58.4 ± 13 | 104 | 86 ± 7 | 99.2 ± 16 | 113 ± 12
CCCCC1=NC2(CCCC2)C(=O)N1Cc1ccc(-c2ccccc2-c2nn[nH]n2)cc1 [Irbesartan] | 86.3 ± 2 | 105 | 94.6 ± 3.9 | 91.8 | 114 ± 2.4 | 107 | 103 ± 5.5 | 105 ± 4.9 | 82.7 ± 24
CN1C(C(=O)Nc2ccccn2)=C(O)c2ccccc2S1(=O)=O [Piroxicam] | 103 ± 9.8 | 102 | 53.8 ± 29 | 133 | 103 ± 3.6 | 90.5 | 88.27 ± 0.58 | 91.5 ± 17 | 117 ± 13
CC(Cc1cc2c(c(C(N)=O)c1)N(CCCO)CC2)NCCOc1ccccc1OCC(F)(F)F (stereo not drawn) [Silodosin] | 103 ± 7.4 | 99.5 | 106 ± 39 | 127 | 96.6 ± 16 | 117 | 82.5 ± 14 | 98 ± 21 | 94.2 ± 6.5
O=S(=O)(O)NC1CCCCC1 [Cyclamic acid] | 91.4 ± 14 | 118 | 94.4 ± 2 | 91.9 | 58.1 ± 1.3 | 121 | 88.7 ± 18 | 104 ± 13 | 106 ± 5.2
Cl.O=c1n(CCCN2CCN(c3cccc(Cl)c3)CC2)nc2ccccn12 [Trazodone HCl] | 112 ± 11 | 123 | 95.5 ± 16 | 101 | 104 ± 9.6 | 148 | 89.05 ± 0.23 | 105 ± 23 | 192 ± 16
CCOC(=O)NC1CCC2C(C1)CC1C(=O)OC(C)C1C2C=Cc1ccc(-c2cccc(F)c2)cn1 (stereo not drawn) [Vorapaxar] | 132 ± 37 | 121 | 90.5 ± 21 | 104 | 84.1 ± 22 | 108 | 76.4 ± 3.5 | 115 ± 27 | 72.6 ± 10
CC(C)OC(=O)OCOP(=O)(COC(C)Cn1cnc2c(N)ncnc21)OCOC(=O)OC(C)C.O=C(O)C=CC(=O)O (stereo not drawn) [Tenofovir Disoproxil Fumarate] | 106 ± 2.7 | 130 | 94.5 ± 7.6 | 97 | 51.9 ± 9.2 | 105 | 106 ± 12 | 118 ± 28 | 136 ± 10
O=C(O)Cc1ccccc1Nc1c(Cl)cccc1Cl [Diclofenac] | 92.9 ± 26 | 123 | 84.8 ± 15 | 96.8 | 114 ± 31 | 127 | 90.6 ± 16 | 87.4 ± 0.94 | 92.1 ± 4.7
O=c1cc[nH]c(=S)[nH]1 [2-Thiouracil] | 107 ± 6.1 | 139 | 94.4 ± 19 | 103 | 82.4 ± 8.2 | 112 | 91.8 ± 2.9 | 117 ± 34 | 178 ± 5.9
Nc1nccs1 [Aminothiazole] | 147 ± 24 | 105 | 101 ± 3.2 | 117 | 98.3 ± 7.8 | 136 | 91.8 ± 5.1 | 116 ± 5.8 | 105 ± 18
NC(=O)NN=Cc1ccc([N+](=O)[O-])o1 [Nitrofurazone] | 125 ± 3.8 | 149 | 38.5 ± 15 | 92.3 | 159 ± 12 | 148 | 137 ± 15 | 105 ± 7.4 | 118 ± 18

Structure (SMILES) | cell viability (HCI01) | cell viability (HCI03) | cell viability (HCI09) | cell viability (HCI11) | cell viability (HCI13) | cell viability (HCI16) | cell viability (UCD52) | cell viability (WHIM2) | cell viability (WHIM30)
CN(C)NN=C1N=CN=C1C(N)=O [Dacarbazine] | 122 ± 9.3 | 92.9 | 110.4 ± 0.52 | 93.5 | 120 ± 16 | 82.7 | 107 ± 8 | 80.3 ± 24 | 118 ± 25
CC1(C)SC2C(NC(=O)C(N)c3ccccc3)C(=O)N2C1C(=O)O.O.O.O (stereo not drawn) [Ampicillin Trihydrate] | 138 ± 26 | 124 | 94.6 ± 8.1 | 110 | 143 ± 7.4 | 120 | 82 ± 7.2 | 103 ± 2.1 | 95.8 ± 2.6
O=C(O)Cc1cc(I)c(Oc2ccc(O)c(I)c2)c(I)c1 [Tiratricol] | 112 ± 48 | 99 | 82.8 ± 6.7 | 87.2 | 42.5 ± 4.2 | 97.2 | 75.6 ± 7.3 | 103 ± 20 | 115 ± 6.8
CC(=O)OC1(C(C)=O)CCC2C3CC(C)C4=CC(=O)CCC4(C)C3CCC21C (stereo not drawn) [Medroxyprogesterone acetate] | 122 ± 12 | 114 | 98.5 ± 53 | 78.4 | 152 ± 16 | 177 | 95 ± 3.6 | 87.8 ± 5.8 | 184 ± 9.5
CS(=O)(=O)c1ccc(C(O)C(CF)NC(=O)C(Cl)Cl)cc1 (stereo not drawn) [Florfenicol] | 118 ± 25 | 118 | 89.5 ± 2.1 | 101 | 114 ± 8.4 | 116 | 102 ± 2.6 | 87.4 ± 18 | 99.1 ± 6.9
NC(CSCCCO)C(=O)O (stereo not drawn) [Fudosteine] | 91 ± 9.3 | 103 | 87.1 ± 7.6 | 94.5 | 107 ± 11 | 96.1 | 77.3 ± 4.8 | 112 ± 14 | 91.1 ± 8.5
NC(N)=NS(=O)(=O)c1ccc(N)cc1 [Sulfaguanidine] | 99.8 ± 16 | 135 | 88.6 ± 12 | 86.1 | 108 ± 7.2 | 135 | 85.4 ± 6.9 | 116 ± 6.5 | 118 ± 2.4
CCOC(=O)c1ccc(N)cc1 [Benzocaine] | 144 ± 13 | 87.2 | 115 ± 14 | 117 | 79.8 ± 1.6 | 134 | 117 ± 8.3 | 142 ± 12 | 140 ± 10
N[C@@H](CCC(=O)N[C@@H](CS)C(=O)NCC(=O)O)C(=O)O [L-Glutathione Reduced] | 103 ± 5.7 | 115 | 107 ± 4 | 85.3 | 104 ± 6.7 | 113 | 99.8 ± 5.5 | 98.6 ± 5 | 131 ± 2.4
O=C(O)c1cc(=O)c2ccccc2o1 [Chromocarb] | 124 ± 23 | 119 | 96.2 ± 1.6 | 78.7 | 71.6 ± 5.2 | 111 | 92.59 ± 0.2 | 103 ± 11 | 85.9 ± 2.8
OCC(O)CN1CCN(c2ccccc2)CC1 (stereo not drawn) [Dropropizine] | 97.2 ± 14 | 129 | 89.7 ± 11 | 90.3 | 66 ± 10 | 94.3 | 98.7 ± 2.5 | 99.3 ± 20 | 101.7 ± 0.4
CC(c1ncncc1F)C(O)(Cn1cncn1)c1ccc(F)cc1F (stereo not drawn) [Voriconazole] | 121 ± 8.9 | 133 | 98.8 ± 11 | 121 | 137 ± 7.1 | 115 | 106 ± 22 | 105 ± 9.5 | 137 ± 22
CC(=O)OC1(C(C)=O)CCC2C3C=C(Cl)C4=CC(=O)C5CC5C4(C)C3CCC21C (stereo not drawn) [Cyproterone Acetate] | 88.6 ± 12 | 112 | 73.1 ± 17 | 87.1 | 145 ± 8 | 110 | 89.2 ± 7.3 | 116 ± 34 | 128 ± 7.7
Cc1ccccc1C(OCCN(C)C)c1ccccc1.O=C(O)CC(O)(CC(=O)O)C(=O)O (stereo not drawn) [Orphenadrine Citrate] | 145 ± 33 | 130 | 104 ± 1.3 | 90.9 | 108 ± 15 | 138 | 68.3 ± 6.3 | 83.3 ± 17 | 100 ± 7.5
CC(S)C(=O)NCC(=O)O (stereo not drawn) [Tiopronin (Thiola)] | 104 ± 4.1 | 109 | 54.6 ± 48 | 107 | 105 ± 18 | 99.3 | 93.7 ± 3.6 | 103 ± 14 | 115 ± 4.5
Cc1nc2n(c(=O)c1CCN1CCC(c3noc4cc(F)ccc34)CC1)CCCC2 [Risperidone] | 133 ± 7.9 | 82.8 | 107 ± 61 | 105 | 118 ± 38 | 107 | 83.8 ± 11 | 86 ± 25 | 128 ± 15
Cc1nnc(C(=O)NC(C)(C)c2nc(C(=O)NCc3ccc(F)cc3)c(O)c(=O)n2C)o1 [Raltegravir (MK-0518)] | 126 ± 2 | 134 | 97 ± 18 | 116 | 93.4 ± 11 | 118 | 119 ± 20 | 116 ± 15 | 136 ± 7.5
CC(=O)O[C@H]1C(=O)[C@@]2(C)[C@H]([C@H](OC(=O)c3ccccc3)[C@]3(O)C[C@H](OC(=O)[C@H](O)[C@@H](NC(=O)c4ccccc4)c4ccccc4)C(C)=C1C3(C)C)[C@]1(OC(C)=O)CO[C@@H]1C[C@@H]2O [Paclitaxel (Taxol)] | 124 ± 7.2 | 92.4 | 95 ± 4.1 | 96.5 | 100 ± 8.8 | 156 | 66.2 ± 4.7 | 92.9 ± 12 | 114 ± 7.4
Clc1ccc2c(c1)C(N1CCNCC1)=Nc1ccccc1O2 [Amoxapine] | 96.5 ± 15 | 104 | 87.5 ± 8.7 | 85 | 88 ± 2.5 | 94.9 | 100 ± 40 | 91.7 ± 7.3 | 197 ± 18
COC(=O)C(c1ccccc1Cl)N1CCc2sccc2C1.O=S(=O)(O)O (stereo not drawn) [Clopidogrel] | 102 ± 3 | 115 | 91 ± 13 | 119 | 103 ± 4.8 | 101 | 76.7 ± 16 | 80.012 ± 0.0022 | 136 ± 6.6
CN1CCCC1c1cccnc1.O=C(O)C(O)C(O)C(=O)O.O=C(O)C(O)C(O)C(=O)O (stereo not drawn) [Nicotine Difartrate] | 115 ± 7.3 | 107 | 126 ± 40 | 114 | 99.2 ± 3.9 | 98.7 | 100 ± 12 | 99.6 ± 9.8 | 121 ± 2.7
